Source: ChEMBL document CHEMBL1157539, “Thousands of chemical starting points for antimalarial lead identification” (Nature, 2010)

Key:
Assay type in all cases: functional
[1] = system: Plasmodium falciparum; test: GSK_TCMDC: Inhibition of Plasmodium falciparum 3D7 in whole red blood cells, using parasite LDH activity as an index of growth. Test compounds present at 2uM
[2] = system: Plasmodium falciparum; test: GSK_TCMDC: Inhibition of Plasmodium falciparum Dd2 in whole red blood cells, using parasite LDH activity as an index of growth. Test compounds present at 2uM
[3] = system: HepG2; test: GSK_TCMDC: Percent inhibition of human HepG2 cell line. Test compounds present at 10uM.

Row | Compound | Inhibition [1] | Inhibition [2] | Inhibition [3]
1 | C[C@H](NC(=O)c1c(CN2CCC(N3CCCCC3=O)CC2)c(-c2cccs2)nc2ccccc12)C1CCCCC1 | 91% | 73% | 8%
2 | N=C(N)c1ccc(Nc2nccc(Nc3nc(-c4ccccc4)cs3)n2)cc1.O=C(O)C(F)(F)F | 96% | 75% | 13%
3 | CC1C(c2cccc(Cl)c2)OCC(C)(C)N1C(=O)CCN1CCCCC1.Cl (configuration not stated) | 88% | 5% | 2%
4 | COc1ccc(CN2CCCN(Cc3cccc(C(=O)Nc4ccc(C)c(F)c4)c3)CC2)cc1.O=C(O)C(F)(F)F | 83% | 10% | 49%
5 | O=C(O)C(F)(F)F.c1cc(CN2CCN(c3ccncc3)CC2)cc(-c2ccc(-c3nc4ccccc4[nH]3)s2)c1 | 100% | 100% | 59%
6 | CC1CN(c2cc(=O)n(Cc3cccc(NC(=O)Nc4ccc(-c5ccccc5)cc4)c3)cn2)CC(C)N1.O=C(O)C(F)(F)F (configuration not stated) | 100% | 63% | 2%
7 | COc1ccc(CN(C)CCCSc2ccc(NC(=O)c3cccc4c(=O)cc(-c5ccccc5)[nH]c34)cc2)cc1OC | 93% | 94% | 15%
8 | Cc1cccc2nc(-c3ccc(-c4ccc(NC(=O)C(C)CN(C)C)cc4)cc3)[nH]c12 (configuration not stated) | 99% | 99% | 18%
9 | Cc1ccc(NC(=O)N2CCCN(CCCCCNC(=O)/C=C/c3ccc(Cl)c(Cl)c3)CC2)cc1C | 100% | 4% | 62%
10 | COc1c(C2CCN(CCN3CCC(CNC(=O)c4ccc(-c5ccc(C#N)cc5)cc4)CC3)CC2)ccc2c1CCCC2 | 100% | 100% | 96%
11 | Cl.Cn1cnc(-c2ccc3c(c2)CCN(CCC2CCC(NC(=O)/C=C/c4ccc(F)cc4)CC2)CC3)c1 (configuration not stated) | 90% | 18% | 26%
12 | COCCOc1ccc(Nc2nccc(-c3c(-c4cccc(NC(=O)c5c(F)cccc5F)c4)nn4ccccc34)n2)cc1F | 90% | 60% | 62%
13 | O=C(Nc1ccc(C(=O)Oc2cccc3ccccc23)cc1)N[C@@H](Cc1ccc(O)cc1)C(=O)NC1CCN(Cc2ccc(O)cc2)C1.O=C(O)C(F)(F)F (some centres not stated) | 87% | 0% | 0%
14 | Cc1ccc(Cn2cnc3cc(C(=O)Nc4ccc(-c5ccc(CN(C)C)cc5)cc4)ccc3c2=O)o1 | 82% | 12% | 43%
15 | COc1ccc(CCNCCCCCCNCCc2ccc(-c3ccccc3)cc2)cc1OC.Cl | 99% | 35% | 100%
16 | COc1cc2nc(N3CCC(CNC(=O)/C=C/c4cccc(C)c4)CC3)nc(N)c2cc1OC | 100% | 68% | 16%
17 | CC(C)(C)OC(=O)NCc1ccc(Nc2nnc(-c3cccc(C(=O)NCCC(c4ccccc4)c4ccccc4)c3)o2)cc1 | 100% | 89% | 0%
18 | Cc1ccc(C(NC(=O)c2ccccc2)c2ccc3cccnc3c2O)cc1 (configuration not stated) | 92% | 72% | 53%
19 | CCN(CC)CCOc1ccc(C(O)(C#CC(O)(c2ccc(OCCN(CC)CC)cc2)c2ccc([N+](=O)[O-])cc2)c2ccc([N+](=O)[O-])cc2)cc1 (configuration not stated) | 98% | 97% | 55%
20 | O=[N+]([O-])c1ccc(-c2ccc(C=NNc3nc(Nc4ccccc4)nc(Nc4ccccc4)n3)o2)cc1 | 91% | 12% | 0%

Row | Compound | Inhibition [1] | Inhibition [2] | Inhibition [3]
21 | CS(=O)(=O)c1ccc2c(c1)CCN(CCC1CCC(NC(=O)C(=Cc3ccc(Cl)cc3Cl)c3ccc(-c4ccccc4)cc3)CC1)CC2 (configuration not stated) | 81% | 16% | 33%
22 | CN(C)CCC(O)(c1ccc(Br)cc1)c1cccnc1 (configuration not stated) | 96% | 1% | 22%
23 | O=C(Nc1ccc(-c2cccc(-c3nc4ccccc4[nH]3)c2)cc1)Nc1ccc(Cl)c(Cl)c1 | 100% | 80% | 61%
24 | CS(=O)(=O)N(c1ccc(F)cc1)c1cc(C(=O)N[C@@H](Cc2ccccc2)[C@H](O)CNCc2cccc(C(F)(F)F)c2)cc(N2CCCC2=O)c1.O=CO | 91% | 65% | 0%
25 | Cc1ccc(C)c(NC(=O)Nc2ccc(C)c(-c3ccc(C(=O)Nc4ccncc4)cc3)c2)c1 | 98% | 59% | 46%
26 | CC1CCc2sc(-c3nnc(SC(C)C(=O)NC4CC4)o3)cc2C1 (configuration not stated) | 83% | 69% | 5%
27 | Cl.O=c1cc(NCCNCc2cccc(-c3ccccc3)c2)[nH]c2ccccc12 | 93% | 68% | 0%
28 | CCn1c(-c2nonc2N)nc2c(-c3cccc(Cl)c3)ncc(OCCCNCCc3c[nH]cn3)c21.O=C(O)C(F)(F)F | 100% | 98% | 16%
29 | COc1cc(C(F)(F)F)c2cc(CNCCCNc3nc4ccccc4[nH]3)[nH]c2c1 | 100% | 0% | 60%
30 | CC(=O)N(Cc1ccc(CC(C)NCCc2cccc(Cl)c2)cc1)Cc1ccc(CC(C)NCCc2cccc(Cl)c2)cc1 (configuration not stated) | 100% | 94% | 98%
31 | C=CCOC(=O)N1CCC(CNCc2ccc(-c3ccc(-c4nc5ccccc5[nH]4)s3)cc2)C1.O=C(O)C(F)(F)F (configuration not stated) | 100% | 76% | 29%
32 | Fc1ccc(C(OCC2CCCN(Cc3cccc4cccnc34)C2)c2ccc(F)cc2)cc1 (configuration not stated) | 98% | 97% | 21%
33 | CCNc1cc(C(=O)N[C@@H](Cc2ccccc2)[C@H](O)CNCC(C)C)cc(N2CCCC2=O)c1 | 98% | 97% | 16%
34 | COc1ccc(-c2cccc(NC(=O)c3ccccc3)c2)cc1CN1CCCN(C)CC1.O=C(O)C(F)(F)F | 98% | 25% | 22%
35 | Cl.Clc1ccc(-n2cnc3c(Nc4ccc(Oc5ccccc5)cc4)ncnc32)cc1Cl | 99% | 65% | 4%
36 | N=C(/N=C(/NCCCCCCN/C(=N/C(=N)NCc1ccc(Cl)c(Cl)c1)N1CCCCC1)N1CCCCC1)NCc1ccc(Cl)c(Cl)c1 | 100% | 99% | 6%
37 | COc1nc(NCC(C)C)nc(Oc2ccc(=O)n(Cc3ccccc3)n2)n1 | 97% | 93% | 1%
38 | Cl.c1cc(-c2cc3ccc(C4=NCCN4)cc3[nH]2)ccc1C1=NCCN1 | 97% | 99% | 15%
39 | Cl.Oc1cccc(Nc2ccnc3cc(-c4ccccn4)ccc23)c1 | 96% | 98% | 24%
40 | CC1CCC(C(C)C)C(OC(=O)CSc2nnc3c(n2)[nH]c2ccccc23)C1 (configuration not stated) | 88% | 74% | 0%

Row | Compound | Inhibition [1] | Inhibition [2] | Inhibition [3]
41 | O=C(C=Cc1cn(-c2ccccc2)nc1-c1ccccc1)N1CCN(c2ccncc2)CC1 | 90% | 20% | 11%
42 | Cc1nc2nc(N)nc(N)c2c(C)c1Cc1c(Cl)cccc1Cl.Cl | 94% | 5% | 7%
43 | Cc1ccccc1OCC(O)CNC1CCC(NCC(O)COc2ccccc2C)CC1 (configuration not stated) | 98% | 24% | 96%
44 | CCc1cn(CCc2ccccc2)c2ccc(C(=O)N[C@@H](Cc3ccccc3)[C@H](O)CNC(C)(C)CCCC(C)C)cc12.O=CO | 98% | 99% | 66%
45 | Cc1nc(N)nc(N)c1-c1cc(Cl)c(N)c(Cl)c1 | 94% | 2% | 62%
46 | Cl.Cl.N=C(N)c1cccc(-c2cc(-c3cccc(C(=N)N)c3)on2)c1 | 96% | 78% | 8%
47 | Cc1nc(NC(=N)N)nc2ccc(C(C)(C)C)cc12.Cl | 96% | 91% | 4%
48 | COc1ccc(Cn2c(=O)[nH]c3cc(C(=O)NC4CCN(Cc5ccccc5)CC4)ccc3c2=O)cc1 | 97% | 45% | 10%
49 | CCN(CC)CCN(Cc1ccc(-c2ccc(Cl)cc2)cc1)C(=O)Cn1cc(CN(C)C)c(=O)nc1SCc1ccc(F)cc1 | 99% | 99% | 49%
50 | O=C(O)C(F)(F)F.c1ccc(CN2CCC(NCc3ccccc3-c3cccc(CNC4CCCC4)c3)CC2)cc1 | 100% | 59% | 35%
51 | CC(Cc1ccc(OCC(=O)NCC2CCN(CCc3cccc(Cl)c3)CC2)cc1)NCCc1cccc(Cl)c1.Cl (configuration not stated) | 96% | 85% | 100%
52 | CC(C)(C)c1ccccc1SC1=C(O)CC2(CCNCC2)OC1=O.Cl | 99% | 0% | 0%
53 | Oc1ccccc1CN(CCCN(Cc1ccccn1)Cc1ccccc1O)Cc1ccccn1 | 92% | 92% | 64%
54 | C[C@@H](Oc1cc(-n2cnc3ccc(OCC4CCN(S(C)(=O)=O)CC4)cc32)sc1C(N)=O)c1ccccc1C(F)(F)F | 84% | 50% | 31%
55 | O=C(NC(Cc1ccccc1)C(=O)O)c1cc(=O)c2ccccc2o1 (configuration not stated) | 99% | 10% | 53%
56 | CCOc1ccc(-c2nonc2NC(=O)c2cccs2)cc1OCC | 100% | 100% | 6%
57 | CCOc1cc(C(=O)Nc2ccc3nc(N4CCN(C)CC4)cc(C)c3c2)cc(OCC)c1OCC | 97% | 50% | 14%
58 | N#Cc1ccc(/C=C/C(=O)NCCCCCN2CCN(C(=O)Nc3ccc(Cl)c(C(F)(F)F)c3)CC2)cc1 | 94% | 0% | 42%
59 | O=C(O)C(F)(F)F.OC1CCCN(Cc2cccc(-c3ccc(-c4nc5cc(F)ccc5[nH]4)cc3)c2)C1 (configuration not stated) | 100% | 42% | 16%
